Screening results: PubChem, National Center for Advancing Translational Sciences (NCATS)
Sfp PPTase inh: qHTS Assay for Inhibitors of Bacillus subtilis Sfp phosphopantetheinyl transferase (PPTase); 4'-phosphopantetheinyl transferase ffp (Bacillus subtilis), Q9F4F7; Biochemical Sfp PPTase activity, qHTS; Potency, µM, for the others: largest response in the series, negative = inhibition, usual class: inhibitors; 310,000 compounds, 3.5% hits; AID 1490, 2009;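 further: the enzyme is Sfp with the accession as filed and its product quenches rhodamine fluorescence; 0% = enzyme reaction without inhibitor and -100% = no enzyme wells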
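Fluorescence-quenching assay: 15 nM Sfp-PPTase preincubated 15 min at room temperature with compound, then 5 uM rhodamine-CoA and 12.5 uM BHQ-2-labelled YbbR peptide added. Fluorescence (ex 525/em 598 nm) read at start and after 30 min; difference gives rate.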
VDR inh: Inhibitors of the vitamin D receptor (VDR): qHTS; VDR-SRC2-3 peptide fluorescence polarization, 2 h; AID 504847, 2011; 400,000 compounds, 0.93% hits; Vitamin D3 receptor (Homo sapiens), P11473; Potency, µM, for inactives: max response, negative = inhibition, hits mostly inhibitors; further: on the % scale 0 is the no-effect control and ±100 the full control effect
Target sequence (P11473 whole entry, looked up): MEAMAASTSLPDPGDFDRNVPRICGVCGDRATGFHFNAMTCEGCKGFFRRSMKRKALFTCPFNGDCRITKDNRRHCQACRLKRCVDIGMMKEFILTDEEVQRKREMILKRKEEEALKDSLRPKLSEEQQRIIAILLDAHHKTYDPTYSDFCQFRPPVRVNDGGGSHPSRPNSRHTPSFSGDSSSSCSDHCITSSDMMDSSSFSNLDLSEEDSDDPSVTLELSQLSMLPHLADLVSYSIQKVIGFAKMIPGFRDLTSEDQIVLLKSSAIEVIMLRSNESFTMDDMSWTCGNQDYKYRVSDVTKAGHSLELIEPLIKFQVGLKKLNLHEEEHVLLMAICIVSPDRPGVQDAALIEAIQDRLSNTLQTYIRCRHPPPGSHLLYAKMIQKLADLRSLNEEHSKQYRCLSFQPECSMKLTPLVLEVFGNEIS
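Compounds are added to VDR with labelled SRC2-3 coactivator peptide and held 2 h at room temperature. Inhibition of the VDR–peptide interaction is then read as a change in fluorescence polarization.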
G9a inh: qHTS Assay for Inhibitors of Histone Lysine Methyltransferase G9a; 350,000 compounds, 8.8% hits; AID 504332, 2011; G9a H3K9 monomethylation, AlphaScreen, 2 h; Potency, µM (doses to about 102 µM), for the others: at the top dose activity, negative = inhibition, actives largely listed as inhibitors; Histone-lysine N-methyltransferase EHMT2 (Homo sapiens), Q96KQ7; further: on the % scale 0 is the no-effect control and ±100 the full control effect; nearly all actives have a fitted effect of over 75% in size
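Enzyme 20 nM + cpd, 15 min RT; add b-H3K9 pep 500 nM / SAM 20 uM; 2 h RT; anti-H3K9me1 Ab 0.5 ug/mL + SA donor / anti-rabbit acceptor beads 20 ug/mL each, 10 min; AlphaScreen read.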
Glioma ERSR ind: qHTS for Inducers of the Endoplasmic Reticulum Stress Response (ERSR) in Human Glioma: qHTS; Potency, µM, without a hit: at the top dose activation, hits mostly activators; 420,000 compounds, 0.02% hits; U87-MG GRP78 promoter luciferase reporter, 16 h; further: series mostly up to about 76 µM; % of control where 0% means no effect; nearly all actives have a fitted effect of over 35% in size
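Stably transfected U87-MG glioma cells carrying a GRP78-based luciferase sensor; 16 h compound incubation. Luminescence end-point read 10 min after Bright-Glo addition at room temperature.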
12-LOX inh: Primary qHTS assay for inhibitors of human arachidonate 12S-lipoxygenase (ALOX12): Round 2; Polyunsaturated fatty acid lipoxygenase ALOX12 (Homo sapiens), P18054; purified 12hLO, xylenol orange hydroperoxide absorbance; 580,000 compounds, 1.1% hits; Potency, µM (doses to about 108 µM), for the others: top-dose activity change, negative = inhibition, most hits filed as inhibitors; further: on the % scale 0 is the no-effect control and ±100 the full control effect
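Purified human 12hLO at 150 nM in 25 mM Hepes, 0.01% Triton X-100, pH 7.0, preincubated 15 min at room temperature with compound. Reaction started with 40 uM arachidonic acid, 30 min at room temperature. Hydroperoxide measured by Fe-xylenol orange, 573/405 nm absorbance ratio.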
* = called active by the depositor; ? = inconclusive; nt = not tested or not shown; [ ] = dose if it differs, or a comment. Only a selection was taken, and hits are over-represented in it overall. The call rests on the fitted dose curve; in most records, active means well fitted curve in the direction sought with a large enough effect; inconclusive means small, poorly fitted or top-dose-only effect, or another doubt; inactive means no such curve, though single readings can be large; an effect the other way counts as inactive or inconclusive. Potency means the concentration at half of the fitted maximal effect.

SMILES	Sfp PPTase inh	VDR inh	G9a inh	Glioma ERSR ind	12-LOX inh
CCn1c(-c2ccccc2O)n[nH]c1=S	?	1%	14µM*	-4%	-20%
CCOC(=O)c1c(S(=O)(=O)N2CCCC(C(=O)Nc3ccc(F)cc3)C2)c(C)n(C)c1C (centres undefined)	nt	nt	nt	nt	3%
CCn1cc(/C=C/C(=O)Nc2ccn(Cc3c(F)c(F)cc(F)c3F)n2)cn1	28µM*	?	45µM*	-1%	-11%
CCOC(=O)CSC1=Nc2ccccc2C2=NC(CC(=O)NCc3ccccc3)C(=O)N12 (centres undefined)	-10%	-14%	6%[59 µM]	-2%	10µM*
CCC1=NN2C(=N)/C(=C/c3c(C)nn(-c4ccccc4)c3Cl)C(=O)N=C2S1	-2%	?	-12%	-1%	0%
CN(C)c1cc(-c2ccc(Br)cc2)oc(=O)c1Cl	-12%	9%	50µM*	1%	51%
S=C(NCc1ccccc1)N1CCN(Cc2ccc3c(c2)OCO3)CC1	9%	0%	3%[59 µM]	-5%	0%
Clc1ccc2c(c1)NC(c1ccncc1)=NC(c1cccs1)=N2	nt	8%	28µM*	3%	4%
CCCOc1ccc(Cn2c(SCC(=O)NC(C)(C)C)nc3c(sc4ncccc43)c2=O)cc1	nt	nt	nt	nt	1%
CCN1CCN(c2nc(Nc3ccc(OC)cc3)c3nccnc3n2)CC1	nt	nt	nt	nt	9%
N#CC(c1ccncc1)(c1ncc(C(F)(F)F)cc1Cl)N1CCOCC1 (centres undefined)	-8%	-8%	40µM*	0%	45µM*
CC(=O)c1cccc(NC(=O)CSC(=O)c2ccccc2)c1	-14%	?	20µM*	-4%	-14%
CCC1CCCCN1C(=O)COc1ccccc1NC(C)=O (centres undefined)	-14%	-7%	45µM*	-2%	?
CCOC(=O)Nc1sc(C)c(C)c1C(N)=O	-13%	-17%	40µM*	-2%	-2%
Cc1ccc(NC(=O)N2CCCN(S(C)(=O)=O)C(c3ccccc3)CC(=O)NCC2)cc1C (centres undefined)	nt	nt	nt	nt	8%
CC(C)n1c(SCCCn2c(=O)c3c(ncn3C)n(C)c2=O)nc2ccccc21	nt	nt	nt	nt	10%
CC(Sc1nnc(-c2cccnc2)n1N)C(=O)NCCC1=CCCCC1 (centres undefined)	nt	-2%	56µM*	-1%	-3%
COC(=O)C(=O)CC(=O)c1ccc2c(c1)OCO2	nt	nt	nt	nt	0%
COc1ccc(NC(=O)CN2C(=O)S/C(=C/c3cccn3-c3ccc(C(=O)O)cc3)C2=O)cc1	-5%	nt	22µM*	nt	13%
S=C(NCCCCc1ccccc1)Nc1cccc(Cl)c1Cl	nt	nt	nt	nt	25µM*
O=C(c1ccccc1)c1ccccc1N1C(=O)C=CC1=O	1.3µM*	25µM*	0.79µM*	-14%	7.9µM*
N#Cc1nc(-c2ccccc2)[nH]c1C#N	nt	nt	nt	nt	66%
CN(C)C(=O)CNc1n[nH]c(=S)[nH]c1=O	20µM*	-15%	-2%	-3%	-1%
CCCCNC(=O)Nc1ccccc1C(=O)NCCC	7%	7%	17%[59 µM]	-3%	4%
CCc1ccc(C(=O)C(C)OC(=O)c2ccc3c(c2)CCCC3)cc1 (centres undefined)	nt	nt	nt	nt	-8%
O=C(O)c1ccc(N2C(=O)CC(N3CCN(c4ccc(Cl)cc4)CC3)C2=O)cc1 (centres undefined)	6%	0%	45µM*	-4%	0%
Cc1ccc(NC(=O)c2cc(C)nc3ccccc23)c(C)c1	14%	6%	1%[0.501 µM]	-3%	0%
O=[N+]([O-])c1ccc(-c2csc3[n+]2CCS3)cc1	11µM*	?	35µM*	-1%	?
